For seven compounds, growth results are on record in PubChem BioAssay (NCI).

Among the test systems are SK-MEL-2 melanoma; SN12C renal; UO-31 renal; TK-10 renal; ACHN renal; CAKI-1 renal; A498 renal; CCRF-CEM leukemia; MOLT-4 leukemia; SR leukemia; RPMI-8226 leukemia; OVCAR-8 ovarian; OVCAR-5 ovarian; OVCAR-4 ovarian; SK-OV-3 ovarian; IGROV1 ovarian; OVCAR-3 ovarian; HS 578T breast; NCI/ADR-RES ovarian.
Holding throughout (assay): NCI-60 one-dose screen, 48 h (100 = growth as untreated, 0 = no growth, -100 = all killed)
Holding throughout (settings): 10 µM unless noted

Each structure is given as a SMILES string. The panel holds about 83,000 compounds, 20% with a hit somewhere; the sample as a whole holds those more often.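 Treatment: one concentration, 48 hours, 96-well format. Scoring: percent growth, with anything below 10 considered active.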 Values without a mark were called inactive. The source made the active and inactive calls.

In the case of `COC(=O)[C@H](C)NC(=O)c1ccc(NC(=O)c2[nH]c(C)c(Cl)c2Cl)c(OCCN)c1`, the growth in the experiment with SK-MEL-2 melanoma was 121%; in the experiment on SN12C renal, 97.5%; in the experiment with UO-31 renal, 98.2%; in the experiment on TK-10 renal, 112%; with ACHN renal, 99%; with CAKI-1 renal, 96%. In addition, the growth in the experiment on A498 renal was 88.9%; in the experiment with CCRF-CEM leukemia it was 97.8%; in the experiment on MOLT-4 leukemia, 91.2%; in the experiment with SR leukemia, 67.2%; in the experiment with RPMI-8226 leukemia it was 96.9%; in the experiment with OVCAR-8 ovarian it was 96.2%. Moreover, the growth was 106% with OVCAR-5 ovarian; 113% with OVCAR-4 ovarian; 106% in the experiment on SK-OV-3 ovarian; 104% with IGROV1 ovarian; 108% in the experiment on OVCAR-3 ovarian; 101% in the experiment on HS 578T breast. In addition, the growth in the experiment with NCI/ADR-RES ovarian was 107%.
For `CO[C@H]1CC(c2ccc[nH]2)=N[C@]12O[C@@H](C)C[C@@H]1CCCCCCCc3ccc([nH]3)[C@H]12`, the growth with SK-MEL-2 melanoma is -16.2% (active); in the experiment with SN12C renal, 33.6%; in the experiment with UO-31 renal it was -15.6% (active); in the experiment with TK-10 renal it was 15%; in the experiment with ACHN renal, 8.05% (active); in the experiment with CAKI-1 renal, 9.32% (active). In addition, the growth in the experiment on A498 renal was 57.4%; in the experiment on CCRF-CEM leukemia, 22.7%; in the experiment on MOLT-4 leukemia it was 20.6%; with SR leukemia it was 9.34% (active); in the experiment with RPMI-8226 leukemia it was -1.79% (active); in the experiment with OVCAR-8 ovarian it was 14.8%. Besides, the growth in the experiment with OVCAR-5 ovarian was 29.7%; with OVCAR-4 ovarian, 29.2%; with SK-OV-3 ovarian, 30%; in the experiment with IGROV1 ovarian, 28.9%; in the experiment with OVCAR-3 ovarian, 29.2%; in the experiment with HS 578T breast, 29.2%. Moreover, in the experiment with NCI/ADR-RES ovarian, the growth was 17.1%.
`C=CCn1c(SCC(=O)Nc2ccc(C(=O)/C=C/c3ccc(Cl)cc3)cc2)nnc1-c1ccc(Cl)c(Cl)c1`: the growth was 76.6% in the experiment with SK-MEL-2 melanoma; 82.3% in the experiment on SN12C renal; 54.4% in the experiment on UO-31 renal; 86.2% in the experiment with TK-10 renal; 87.7% in the experiment with ACHN renal; 63.5% with CAKI-1 renal. For the same compound, the growth in the experiment on A498 renal is 83.9%; in the experiment with CCRF-CEM leukemia, 52.9%; in the experiment on MOLT-4 leukemia it was 45.5%; with SR leukemia it was 57%; with RPMI-8226 leukemia, -34.5% (active); with OVCAR-8 ovarian it was 75.6%. Also, the growth in the experiment on OVCAR-5 ovarian is 90.5%; with OVCAR-4 ovarian, 86.7%; in the experiment with SK-OV-3 ovarian, 85.7%; in the experiment on IGROV1 ovarian, 76.4%; in the experiment with OVCAR-3 ovarian it was 83.8%; in the experiment on NCI/ADR-RES ovarian, 83.9%.
Turning to `COc1ccc(-c2cc(-c3ccc(Cl)cc3)c(C#N)c(=O)n2CCCCC(=O)NO)cc1`, the growth is 88% in the experiment with SK-MEL-2 melanoma; 68.7% with SN12C renal; -16.4% (active) with UO-31 renal; 70.4% in the experiment with TK-10 renal; 34.6% in the experiment with ACHN renal; -13.2% (active) in the experiment on CAKI-1 renal. The growth with A498 renal is 95.4%; in the experiment on CCRF-CEM leukemia it was 63.9%; in the experiment with MOLT-4 leukemia it was 80.6%; with SR leukemia it was 40.3%; in the experiment on RPMI-8226 leukemia it was 34%; with OVCAR-8 ovarian it was 53.9%. Also, the growth is 63.9% with OVCAR-5 ovarian; 74.9% with OVCAR-4 ovarian; 89.3% in the experiment with SK-OV-3 ovarian; 69% in the experiment with IGROV1 ovarian; 75% in the experiment with OVCAR-3 ovarian; 87.8% in the experiment with HS 578T breast. Further, the growth with NCI/ADR-RES ovarian is 10.8%.
As to `CCCCCCCCCCCCCCCCCCOc1ccccc1CC(=O)OCC[N+]1(C)CCCCC1`, the growth is 80.3% in the experiment on SK-MEL-2 melanoma; 24.2% with SN12C renal; 73.8% with UO-31 renal; 66.2% in the experiment with TK-10 renal; 94.7% in the experiment on ACHN renal; 65.5% in the experiment on CAKI-1 renal. Moreover, the growth was 83.3% in the experiment with A498 renal; 6.32% (active) with CCRF-CEM leukemia; 6.43% (active) in the experiment with MOLT-4 leukemia; 10% in the experiment with SR leukemia; -10.2% (active) with RPMI-8226 leukemia; 21.9% with OVCAR-8 ovarian. For the same compound, the growth was 54.8% with OVCAR-5 ovarian; 32% with OVCAR-4 ovarian; 96.6% with SK-OV-3 ovarian; -32.1% (active) with IGROV1 ovarian; 61.7% with OVCAR-3 ovarian; 62.3% in the experiment with HS 578T breast. Besides, the growth with NCI/ADR-RES ovarian was 92.3%.
Consider `O=C(CSc1nnc(-c2cc(-c3ccc(Cl)cc3)nc3ccccc23)n1-c1ccccc1)Nc1ccc(Cl)cc1`, for which the growth with SK-MEL-2 melanoma was 105%; with SN12C renal it was 90.5%; with UO-31 renal it was 77.6%; with TK-10 renal, 132%; in the experiment on ACHN renal, 106%; in the experiment with CAKI-1 renal, 89.5%. The growth with A498 renal was 88.2%; with CCRF-CEM leukemia it was 98.5%; in the experiment on MOLT-4 leukemia, 84.1%; in the experiment with SR leukemia it was 78.6%; in the experiment on RPMI-8226 leukemia, 102%; in the experiment with OVCAR-8 ovarian, 98.3%. The growth in the experiment on OVCAR-5 ovarian was 102%; in the experiment with OVCAR-4 ovarian, 108%; in the experiment on SK-OV-3 ovarian it was 94.6%; in the experiment on IGROV1 ovarian, 97.8%; in the experiment with OVCAR-3 ovarian, 106%; in the experiment on HS 578T breast it was 109%. The growth in the experiment on NCI/ADR-RES ovarian is 99.4%.
As for `CCc1ccc(Cc2cnc(NC(=O)c3cc(C)oc3C)s2)cc1`, the growth is 59.4% in the experiment on SK-MEL-2 melanoma; 45.1% in the experiment on SN12C renal; 43.6% in the experiment on UO-31 renal; 60.1% with TK-10 renal; 48.7% in the experiment on ACHN renal; 22.2% in the experiment with CAKI-1 renal. Also, the growth with CCRF-CEM leukemia was 28.5%; in the experiment with MOLT-4 leukemia, 29.2%; in the experiment on SR leukemia, 19.5%; in the experiment with RPMI-8226 leukemia it was 51%; in the experiment with OVCAR-8 ovarian, 52.9%; in the experiment with OVCAR-5 ovarian it was 55.2%. The growth in the experiment with OVCAR-4 ovarian is 54.7%; in the experiment with SK-OV-3 ovarian it was 52.8%; in the experiment on IGROV1 ovarian it was 43%; in the experiment on OVCAR-3 ovarian, 16.7%; in the experiment with HS 578T breast, 23.6%; in the experiment with NCI/ADR-RES ovarian, 34.1%.
